Assay outcomes from PubChem.
Compounds with a hit are over-represented: about 7.6% of the library has one in this group of screens.
ELG1 DNA repair: qHTS screen for small molecules that inhibit ELG1-dependent DNA repair in human embryonic kidney (HEK293T) cells expressing luciferase-tagged ELG1. HEK293T ELG1-luciferase reporter, luminescence, 16 h; DNA damage induced by 5-fluorouridine. Potency, µM (titrated, usually from 46.1 µM), for the others: at the top dose activity change, negative = inhibition, usual class: inhibitors. hit rate 2.3% among 330,000; note: potency is the fitted concentration of half-maximal effect; % is set by controls: 0 for no effect and ±100 for the full control effect; nearly all actives have a fitted effect of over 55% in size
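5-Fluorouridine DNA damage + compound/DMSO, 2,000 cells/well, 16 h, 37 °C/5% CO2. ONE-Glo, 30 min RT, luminescence. Readout = decrease in reporter signal.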
Gal4-VP16 FLuc: VP16 counterscreen qHTS for inhibitors of ROR gamma transcriptional activity. Potency, µM (highest dose often 53.6 µM), for the others: top-dose activity, negative = inhibition, hits mostly inhibitors. Drosophila S2 Gal4-VP16 UAS-luciferase, luminescence, 20 h. hit rate 3.5% among 310,000;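 note: Gal4-VP16 expression switched on by copper sulfate through the metallothionein promoter; potency is the fitted concentration of half-maximal effect; % is set by controls: 0 for no effect and ±100 for the full control effect; nearly all actives have a fitted effect of over 50% in size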
Giardia kill: Small Molecules that selectively kill Giardia lamblia: qHTS; Giardia lamblia trophozoite viability; activity change, % at 7.66 µM, hits read low; hit rate 0.15% among 340,000; AID 540267, 2011; in the data active = activity change below about -80%; inconclusive = between about -30% and that limit;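 note: parasites exposed to compound for two days anaerobically before the ATP read; % is set by controls: 0 for no effect and ±100 for the full control effect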
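Trophozoite viability was measured as ATP-dependent luminescence, read 15-30 min after reagent addition. Before that, parasites at 100 cells/well were exposed to compounds for 48 h, anaerobically, at 37 deg C.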
BRCA1 expr act: qHTS Assay to Identify Small Molecule Activators of BRCA1 Expression; MCF7-BRCA1-FFLuc reporter, luminescence, 48 h; response scale: scaled: vehicle 0%, 10 µM genistein 100%; Potency, µM (titrated, usually from 46.1 µM), for the others: at the highest dose activation, most hits filed as activators; hit rate 1.1% among 380,000; note: potency is the fitted concentration of half-maximal effect; nearly all actives have a fitted effect of over 80% in size
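Reporter cells (MCF7, BRCA1 promoter-firefly luciferase) received library compounds across a concentration series for 48 h. End-point luminescence was measured and concentration-effect curves derived after normalization.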
p53 reactivation: qHTS assay for re-activators of p53 using a Luc reporter. hit rate 0.063% among 320,000. AID 504706, 2011. H1299 p53-A138V BP100-luciferase reporter, luminescence, 24 h. Potency, µM (series often up to 92.2 µM), inactives show top-dose activity change, positive = activation, hits mostly activators; note: potency is the fitted concentration of half-maximal effect; % of control where 0% means no effect; nearly all actives have a fitted effect of over 45% in size
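p53-null H1299 cells stably carrying temperature-sensitive p53-A138V and a BP100-luciferase reporter were pinned with compounds (4-point, 1:5 series) and held 24 hrs at 37 deg C. Luminescence was read 10 min after detection reagent.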
RORg inh: qHTS for inhibitors of ROR gamma transcriptional activity; hit rate 5.4% among 310,000; Drosophila S2 Gal4-RORgamma UAS-luciferase reporter, 20 h; Potency, µM (doses to about 53.6 µM), for the others: at the top dose activity change, negative = inhibition, hits mostly inhibitors; note: potency is the fitted concentration of half-maximal effect; % is set by controls: 0 for no effect and ±100 for the full control effect; nearly all actives have a fitted effect of over 60% in size
Target sequence (P51450 whole entry, looked up, the tested form may be a part): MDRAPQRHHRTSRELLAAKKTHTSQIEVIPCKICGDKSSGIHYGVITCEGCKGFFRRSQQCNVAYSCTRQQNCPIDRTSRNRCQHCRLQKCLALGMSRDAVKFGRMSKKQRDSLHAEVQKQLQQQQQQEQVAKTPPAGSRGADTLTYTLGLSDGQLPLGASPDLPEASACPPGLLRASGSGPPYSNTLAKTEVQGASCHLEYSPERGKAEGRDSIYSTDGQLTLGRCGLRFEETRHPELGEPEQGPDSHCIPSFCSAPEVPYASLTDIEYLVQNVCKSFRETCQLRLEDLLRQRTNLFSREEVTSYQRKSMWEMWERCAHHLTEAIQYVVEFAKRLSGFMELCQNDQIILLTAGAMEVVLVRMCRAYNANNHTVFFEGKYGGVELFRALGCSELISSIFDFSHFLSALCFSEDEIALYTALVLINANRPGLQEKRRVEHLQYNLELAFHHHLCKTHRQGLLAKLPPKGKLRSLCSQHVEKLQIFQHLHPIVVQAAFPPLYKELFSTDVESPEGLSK
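Using a luciferase readout, inhibitors were identified by reduced reporter activity in Drosophila cells coexpressing a copper-inducible Gal4–ROR gamma fusion and UAS-driven Photinus luciferase, incubated 20 hr after 700 uM copper sulfate.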
* = called active by the depositor; ? = inconclusive; / = no result given; [ ] = remark or other dose. Unless noted, calls come from the whole dose curve; as a rule, active = well fitted curve in the direction sought with a large enough effect; inconclusive = small, poorly fitted or top-dose-only effect, or another doubt; inactive = no such curve, though single readings can be large; an effect the other way counts as inactive or inconclusive.

SMILES | ELG1 DNA repair | Gal4-VP16 FLuc | Giardia kill | BRCA1 expr act | p53 reactivation | RORg inh
COc1ccc(OC)c(-c2oc3ccccc3c(=O)c2O)c1 | -26% | -28% | 2 | -17% | 2% | 7.1µM*
Cc1cccc(NC(=O)CSc2nc(N)c(NC(=O)c3cccs3)c(=O)[nH]2)c1 | 1% | -4% | 11 | 28% | 3% | -10%
O=C(N/N=C/c1cn(-c2ccccc2)nc1-c1cccnc1)c1ccccc1 | ? | -2% | 0 | -21% | 9% | 5.6µM*
Cc1ccc(-n2c(C)c([N+](=O)[O-])c3ccc(O)cc32)cc1 | ? | -4% | / | / | -3% | 2%
N#Cc1c(-c2cccnc2)c2c([nH]c1=S)CCCC2 | 23% | -26% | 18 | 25% | 7% | 11µM*
COc1ccc(-c2[nH]c(-c3cc(OC)c4c(c3)OCO4)nc2-c2ccccc2)cc1 | 21µM* | 2% | 8 | -76% | 16% | ?
NC(=S)NC(=O)/C=C/c1ccccc1 | ? | ? | -18 | 64% | ? | 7.9µM*
COc1cccc(NC(=S)N(CCCN2CCOCC2)Cc2cn(C)c3ccccc23)c1 | ? | ? | -19 | -78% | -11% | 18µM*
COc1cc(/C=N/N2CCOCC2)ccc1OCc1ccc(Cl)cc1 | ? | -9% | 3 | 2.2µM* | 1% | 13%
CCOC(=O)c1c(C)[nH]c(C)c1C(=O)CSc1nc2ccccc2c(=O)n1-c1ccc(CC)cc1 | ? | -5% | -9 | -39% | -5% | ?
O=C1C(c2ccc(F)cc2)N(C2CCCCC2)C(=O)CN1C1CCCC1 (stereo not given) | 6% | -4% | -3 | -21% | -4% | 17%
O=C(Nc1nc2ccccc2s1)c1ccc(Cl)s1 | ? | -33% | ? | ? | ? | 8.9µM*
O=C(O)c1ccc(N2C(=O)CSC2=S)cc1 | / | / | -6 | -7% | / | /
C=CCS/C(N)=N\N=C\c1c(O)ccc2ccccc12 | ? | 3.2µM* | 4 | 27% | ? | 0.5µM*
CC(C)c1ccccc1S(=O)(=O)c1cc(N)c2ncccc2c1[N+](=O)[O-] | / | 10% | / | / | / | -35%
Cc1ccccc1NC(=O)COC(=O)c1c(C)nn(-c2ccccc2)c1C | / | / | / | -4% | / | /
CN(C)C(=O)/C=C\c1cn(-c2ccccc2)nc1-c1ccc2c(c1)OCCO2 | 16µM* | -5% | 20 | -4% | -9% | ?
N#CCCn1cc(C(=O)Nc2ccccc2Br)c(-c2cc3ccccc3o2)n1 | ? | 7.9µM* | -4 | -39% | -21% | ?
Cc1ccc2c(C)cc(=S)[nH]c2c1 | 1% | ? | 9 | -26% | -3% | 4µM*
Cc1cc(C)n(CCC(=O)N/N=C/c2ccc(O)cc2O)n1 | ? | -10% | -1 | -48% | 15% | ?
CN1CCN(c2nc(-c3ccccc3)nc(-c3ccc(F)cc3)c2C#N)CC1 | ? | -6% | 19 | 0% | -2% | -2%
O=c1c2c(nc3c(-c4cccc(Br)c4)c[nH]n13)CCCC2 | ? | 3.2µM* | 0 | -63% | -5% | 2.5µM*
CCN(CC)C(=O)N1CCC(NC(=O)c2ccc(C(C)(C)C)cc2)CC1 | 21µM* | -7% | -2 | -32% | 20% | ?
CC(=O)c1c(C(C)=O)c(C)n(Cc2ccccc2)c1C | ? | -4% | -3 | -31% | 2% | 7%
COc1cc(-c2cc(C(=O)NCc3ccco3)c3ccccc3n2)cc(OC)c1OC | 13µM* | -1% | 12 | -54% | -6% | -9%
SMILES | ELG1 DNA repair | Gal4-VP16 FLuc | Giardia kill | BRCA1 expr act | p53 reactivation | RORg inh
O=c1cc(O)n(-c2ccccc2F)c(=S)[nH]1 | 4% | 1% | -3 | 5% | 0% | 2%
CCCC(=O)O/N=C(\c1ccccc1)c1ccncc1 | 0% | -7% | -5 | 11% | -7% | -4%
Clc1ccc(-c2c[n+](Cc3ccc(Cl)cc3Cl)c3n2CCCCC3)cc1 | ? | 11µM* | -7 | -59% | 3% | -40%
COc1ccc(/C=C/c2ccc3cccc(O)c3n2)c(OC)c1OC | ? | ? | 9 | 3% | ? | 3.2µM*
CC1CN(S(=O)(=O)c2cccc(-c3cn4ccccc4n3)c2)CC(C)O1 (stereo not given) | ? | 0.35µM* | 9 | -53% | 5% | ?
Cc1cccc(-c2nnc(SCC(=O)Nc3nc4c(s3)CCCC4)n2C)c1 | ? | 1% | 0 | -6% | 10% | ?
CCCCc1nc2cc(C(=O)N3CCNC(=O)C3)ccc2o1 | ? | 18% | -3 | 1% | 17% | 14%
O=C(NC(=S)N1CCc2ccccc21)c1ccccc1Br | ? | 0.89µM* | 9 | 7% | 26% | 0.1µM*
CC(C)[C@H](NS(=O)(=O)c1ccc2c(c1)OCCO2)C(=O)OCC(=O)Nc1ccccc1Cl | -16% | -6% | 1 | -4% | 1% | -33%
CC1(C)OC2OC(C(=O)N/N=C/c3cc(Br)ccc3O)C3OC(C)(C)OC3C2O1 (stereo not given) | ? | ? | 11 | -69% | 12% | 1.6µM*
NC(=O)c1ccc(CSc2nc3ccccc3s2)cc1 | ? | 23% | -2 | ? | 19% | ?
COc1ccccc1C(=O)Nc1nc2cc3c(cc2s1)OCO3 | ? | -11% | 17 | ? | 14% | 6%
CCn1c(=O)c(C(=O)Nc2ccccc2)c(O)c2ccccc21 | 0% | -3% | 9 | -40% | -9% | 18%
COc1cccc(-c2cnc(C(O)c3ccc(C)cc3)[nH]2)c1 (stereo not given) | / | / | / | 18% | / | /
O=C(NNS(=O)(=O)c1ccc(F)cc1)c1ccccc1O | ? | -19% | 14 | -28% | / | ?
COc1ccccc1NC(=O)c1ccc(NS(=O)(=O)c2ccc(F)c(F)c2F)cc1 | 11% | -17% | 20 | -13% | -4% | -1%
CCN(CC)CCN(Cc1cc2cc(C)cc(C)c2[nH]c1=O)C(=S)NCc1ccco1 | -34% | ? | -7 | -44% | -8% | 3%
CCC(=O)Nc1nnc(-c2ccco2)o1 | 3% | -14% | -12 | 0% | 2% | ?
N#Cc1ccc(C2=NC(C(F)(F)F)(C(F)(F)F)c3c(n(Cc4ccco4)c(=O)[nH]c3=O)N2)cc1 | ? | ? | 4 | 1%[1.84 µM] | -2% | 13µM*
CCOc1ccc(NC(=O)c2c(NC(=O)CN3CCCC3)sc3c2CCC3)cc1 | 2% | 4.5µM* | 15 | -16% | 17% | 4.5µM*
